Results on 21 compounds are retold here after PubChem BioAssay (NCATS).

A short description of assay [1]: Validation screen for small molecules that induce genotoxicity in human embryonic kidney (HEK293T) cells expressing luciferase-tagged ELG1 (AID 493106). Further: 0% is about no effect. In a few lines: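 Luminescence from an ELG1-luciferase fusion serves as the read-out, rising when genetic stress elevates ELG1 protein. HEK293T reporter cells (2,000 per well) received 23 nL compound, incubated 16 hr at 37 °C, then ONE-Glo for 30 min at room temperature.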

The target in assay [2] is ATPase family AAA domain-containing protein 5 (Homo sapiens) (UniProt Q96QE3). Nature of the assay: Validation screen for small molecules that inhibit ELG1-dependent DNA repair in human embryonic kidney (HEK293T) cells expressing luciferase-tagged ELG1 (AID 493107).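 Further: cells co-treated with the DNA-damaging agent 5-fluorouridine alongside compound; series mostly up to about 46 µM; on the % scale 0 is the no-effect control and ±100 the full control effect; inhibitors lower the ELG1-luciferase luminescence signal; nearly all actives have a fitted effect of over 70% in size.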 Summed up:
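Luminescence from ONE-Glo, developed 30 min at room temperature, served as read-out of ELG1-luciferase levels. Beforehand, reporter HEK293T cells received 5-fluorouridine plus test compound for 16 hr at 37 °C.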

Assay [3] is described as follows: qHTS for Inhibitors of Cell Surface uPA Generation: Validation Assay (AID 493164). Further: 0% is about no effect. In a few lines: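 RAW 264.7 cells (4000/well) were plated overnight, then exposed for 18 h at 37 C, 5% CO2 to compounds in a 7-point 1:5 titration (2.45 nM–38.3 uM final). Intracellular ATP was read by ATP-Lite luminescence.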
On the technique in general: qHTS replaces the single test concentration by a dilution series.

Assay [4] addresses Peptidyl-prolyl cis-trans isomerase NIMA-interacting 1 (Homo sapiens) (UniProt Q13526). Nature of the assay: qHTS Validation Assay to Find Inhibitors of Pin1 (AID 504536; active means well fitted inhibition curve with a large enough effect in the polarisation, with a control signal flat, not every such curve was filed as active; the % refers to the polarisation;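 further: 0% = full Pin1 enzyme wells and -100% = no-enzyme wells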). In a few lines: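 Fluorescence polarization competition: compounds (titration) displace HiFluor-488-labeled Pin1-1b peptide from Pin1 (0.3 uM final) in pH 7.5 HEPES buffer with DTT, 10 min at room temperature; %Activity normalized to no-enzyme wells, curves fitted.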

In assay [5] the target is Phosphoglycerate kinase, glycosomal (Trypanosoma brucei brucei) (UniProt P07378). Description: qHTS Validation Assay to Find Inhibitors of Phosphoglycerate Kinase (AID 504547).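 Further: control wells lack PGK and mark full inhibition.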 Summed up: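 Substrate/PGK mix plus compound; reaction started with GAPDH (100nM final) to form 1,3-BPG; 60 min RT; Kinase-Glo Plus 10 min; luminescence. TEA 100mM pH 7.6, MgCl2 5mM, Tween-20 0.01%.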

Assay [6] has as its target phosphoglycerate mutase (Leishmania major) (UniProt Q4Q090). Description: qHTS Validation Assay to Find Inhibitors of Phosphoglycerate Mutase (AID 504548). Further: series mostly up to about 58 µM; on the % scale 0 is the no-effect control and ±100 the full control effect. In a few lines:
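Lm PGAM at 1.25 nM final with substrate in 100 mM TEA pH 7.6, 5 mM MgCl2, 0.01% Tween-20; 45 min at room temperature. Kinase-GloPlus added, 10 min, end-point luminescence read.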

The target in assay [7] is Ubiquitin carboxyl-terminal hydrolase 1 (Homo sapiens) (UniProt O94782). Description: Inhibitors of USP1/UAF1: Pilot qHTS (AID 504865). Further: nearly all actives have a fitted effect of over 35% in size. Further: potency means the concentration at half of the fitted maximal effect. Summed up: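 In 50mM HEPES pH 7.8 containing 0.5mM EDTA, 1mM TCEP, 0.1 mg/ml BSA and 0.01% Tween-20, 1nM USP1/UAF1 is exposed to compound for 15 min, then Ub-Rho (150nM final) is added and fluorescence is read over time.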
Assay [8] in a line: qHTS for Inhibitors of ATXN expression: Validation of Cytotoxic Assay (AID 588349). Further: on the % scale 0 is the no-effect control and ±100 the full control effect. Summed up: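 Read-out: ATP-based luminescence (CellTiter Glo) reflecting viability of HEK293 cells after 72 hr incubation at 37 degrees C with a concentration series of each compound.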
The target in assay [9] is ATP-dependent 6-phosphofructokinase (Trypanosoma brucei brucei) (UniProt O15648). Nature of the assay: qHTS Assay to Find Inhibitors of T. brucei phosphofructokinase: hit validation (AID 492961).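 Further: luminescence reports ADP formed as PFK phosphorylates fructose-6-phosphate with ATP; series mostly up to about 51 µM; on the % scale 0 is the no-effect control and ±100 the full control effect.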 Summed up:
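Reaction: 0.1 M triethanolamine pH 8.0, 5 mM MgCl2, F6P 0.5 mM, ATP 0.1 mM, PFK 1.25 nM, 45 min RT. Read-out: ADP-Glo luminescence. Analysis: concentration-response fits, classed by r2 and efficacy.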

The nature of assay [10]: Nrf2 qHTS screen for inhibitors: Validation (AID 493153; active means well fitted inhibition curve with a large enough effect in the main read-out, with a control signal flat, not every such curve was filed as active). The settings on record: Potency: luciferase luminescence; viability change: measured here: cytotoxicity max response. Summed up:
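Luminescence from an ARE-firefly luciferase reporter in A549 cells gives Nrf2 inhibition; an earlier CellTiter-Fluor fluorescent read flags cytotoxicity. Cells in 5% FBS OPTI-MEM received compound dilution series for 18-24 h at 37°C.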

The target of assay [11] is DNA dC->dU-editing enzyme APOBEC-3G (Homo sapiens) (UniProt Q9HC16). Description: qHTS for inhibitors of Vif-A3G interactions: Validation (AID 588379). Further: 0% is about no effect. In a few lines:
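HeLa cells stably expressing Vif and A3G-eYFP, 700 cells/well, incubated overnight at 37 deg C, then exposed to compound overnight at 37 deg C. Inhibition of Vif-mediated degradation read as increased yellow fluorescence (Ex 488/Em 500-530) by laser-scanning cytometry.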

For assay [12], the target named is Thyrotropin-releasing hormone receptor (Homo sapiens) (UniProt P34981). Nature of the assay: qHTS for Small Molecule Agonists and Allosteric Enhancers of Human TRH Receptor: Validation Screen for Agonists (AID 493127;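 active means calcium activation more than 3 SD above the typical response in the agonist read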;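 further: intracellular calcium rise by fluo-8 fluorescence before TRH EC20 addition; 0% is about no effect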). The settings on record: TRH receptor agonist cell assay; at 2 µM; stronger effect = higher value. Summed up:
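Cells 2000/well, 10% FCS, 18 h 33.5C/5% CO2 → fluo-8 Ca dye, RT 30 min–1.5 h → FDSS baseline 10 × 1 s → compound added → 230 cycles (1 s/cycle) agonist mode. TRH controls.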

Assay [13] in a line: Validation screen for small molecules that induce DNA re-replication in SW480 colon adenocarcinoma cells (AID 504364). Further: 0% is about no effect. Summed up:
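250 cells/well; compound pinned in; 48 hr, 37 C, 5% CO2; Hoechst added, 40 min; nuclear fluorescence imaged, 405 ex / 500-530 em; re-replication scored as increase in high-intensity nuclei.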

The target of assay [14] is Glucocorticoid receptor (Homo sapiens) (UniProt P04150). Description: qHTS assay for small molecule agonists of glucocorticoid receptor signaling (AID 588532; active means well fitted curve in the direction sought with a large enough effect in the signal ratio, with a control signal flat; the % refers to the signal ratio;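 further: 100% = dexamethasone at 0.1 µM and 0% = DMSO only wells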). As to conditions: HeLa MMTV-bla, beta-lactamase ratio, agonist, 18 h; stronger effect = higher value; percent of dexamethasone control, DMSO zero. In a few lines: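 Stimulation of a glucocorticoid response element-driven beta-lactamase gene was measured in HeLa cells. Responses were scaled between DMSO basal and 0.1 uM dexamethasone, then fitted for half-maximal stimulation.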

Results filed as inconclusive are left out. Calls of active or inactive are those of the source. Unless noted, the call rests on the fitted dose curve; in most records, active means well fitted curve in the direction sought with a large enough effect; inconclusive means small, poorly fitted or top-dose-only effect, or another doubt; inactive means no such curve, though single readings can be large; an effect the other way counts as inactive or inconclusive.

Sequence of ATPase family AAA domain-containing protein 5 (Homo sapiens) (Q96QE3 whole entry, looked up, the tested form may be a part): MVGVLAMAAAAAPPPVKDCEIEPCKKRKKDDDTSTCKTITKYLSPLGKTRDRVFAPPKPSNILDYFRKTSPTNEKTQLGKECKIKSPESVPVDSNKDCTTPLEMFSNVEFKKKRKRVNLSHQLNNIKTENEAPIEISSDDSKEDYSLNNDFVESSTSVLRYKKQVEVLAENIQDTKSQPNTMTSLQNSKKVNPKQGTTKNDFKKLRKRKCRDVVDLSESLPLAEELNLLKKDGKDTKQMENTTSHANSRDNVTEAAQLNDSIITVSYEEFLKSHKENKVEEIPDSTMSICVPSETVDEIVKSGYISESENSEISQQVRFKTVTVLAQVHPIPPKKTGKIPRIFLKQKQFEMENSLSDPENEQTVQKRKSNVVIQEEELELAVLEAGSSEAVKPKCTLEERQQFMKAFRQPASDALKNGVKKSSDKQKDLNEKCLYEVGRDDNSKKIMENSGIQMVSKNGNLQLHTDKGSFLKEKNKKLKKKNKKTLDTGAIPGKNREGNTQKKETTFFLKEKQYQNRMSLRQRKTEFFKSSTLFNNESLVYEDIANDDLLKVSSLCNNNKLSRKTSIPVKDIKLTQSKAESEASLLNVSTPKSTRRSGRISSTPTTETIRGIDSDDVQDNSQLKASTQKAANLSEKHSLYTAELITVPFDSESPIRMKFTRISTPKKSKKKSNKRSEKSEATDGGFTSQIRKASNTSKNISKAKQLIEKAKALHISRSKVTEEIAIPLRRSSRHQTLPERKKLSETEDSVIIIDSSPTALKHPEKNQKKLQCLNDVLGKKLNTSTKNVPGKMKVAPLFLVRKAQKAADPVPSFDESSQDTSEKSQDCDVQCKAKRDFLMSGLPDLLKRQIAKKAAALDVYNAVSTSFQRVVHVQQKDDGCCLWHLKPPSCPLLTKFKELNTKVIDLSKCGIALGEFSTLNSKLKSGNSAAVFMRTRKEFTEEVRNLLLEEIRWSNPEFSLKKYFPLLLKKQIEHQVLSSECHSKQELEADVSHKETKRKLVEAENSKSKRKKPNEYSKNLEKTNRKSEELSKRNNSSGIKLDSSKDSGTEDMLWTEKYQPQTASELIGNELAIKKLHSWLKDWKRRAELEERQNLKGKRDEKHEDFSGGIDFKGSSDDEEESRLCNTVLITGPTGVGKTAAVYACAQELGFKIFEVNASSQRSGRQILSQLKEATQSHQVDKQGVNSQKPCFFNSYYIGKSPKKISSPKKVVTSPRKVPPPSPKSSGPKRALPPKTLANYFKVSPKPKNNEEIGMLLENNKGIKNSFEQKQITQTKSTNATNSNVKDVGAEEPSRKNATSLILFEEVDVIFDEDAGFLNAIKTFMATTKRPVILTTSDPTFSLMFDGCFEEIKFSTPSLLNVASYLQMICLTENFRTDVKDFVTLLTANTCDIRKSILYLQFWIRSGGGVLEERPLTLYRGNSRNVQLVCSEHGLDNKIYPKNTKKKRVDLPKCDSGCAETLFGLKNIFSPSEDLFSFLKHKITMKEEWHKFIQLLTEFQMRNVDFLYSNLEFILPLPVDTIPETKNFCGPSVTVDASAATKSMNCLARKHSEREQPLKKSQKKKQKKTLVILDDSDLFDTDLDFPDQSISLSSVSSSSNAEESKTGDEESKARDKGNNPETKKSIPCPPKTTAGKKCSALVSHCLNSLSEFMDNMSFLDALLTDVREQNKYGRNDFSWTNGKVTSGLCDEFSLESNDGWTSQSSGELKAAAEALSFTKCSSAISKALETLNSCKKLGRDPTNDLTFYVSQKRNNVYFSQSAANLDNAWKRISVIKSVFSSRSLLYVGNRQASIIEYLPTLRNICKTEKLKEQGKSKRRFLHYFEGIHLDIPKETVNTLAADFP
Sequence of ATP-dependent 6-phosphofructokinase (Trypanosoma brucei brucei) (O15648 whole entry, looked up): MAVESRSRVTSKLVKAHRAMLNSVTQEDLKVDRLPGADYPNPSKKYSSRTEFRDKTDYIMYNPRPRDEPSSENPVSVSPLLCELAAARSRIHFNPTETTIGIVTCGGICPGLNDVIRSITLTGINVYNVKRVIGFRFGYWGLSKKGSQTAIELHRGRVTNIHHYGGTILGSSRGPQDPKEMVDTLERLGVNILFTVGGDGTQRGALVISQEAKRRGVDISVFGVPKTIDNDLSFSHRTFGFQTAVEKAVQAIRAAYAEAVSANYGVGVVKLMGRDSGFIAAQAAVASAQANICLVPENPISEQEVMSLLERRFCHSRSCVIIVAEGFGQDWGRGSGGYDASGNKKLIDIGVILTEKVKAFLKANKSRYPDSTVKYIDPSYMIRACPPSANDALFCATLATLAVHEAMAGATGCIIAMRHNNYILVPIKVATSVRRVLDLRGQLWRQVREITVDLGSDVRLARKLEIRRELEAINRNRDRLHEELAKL
Sequence of Ubiquitin carboxyl-terminal hydrolase 1 (Homo sapiens) (O94782 whole entry, looked up): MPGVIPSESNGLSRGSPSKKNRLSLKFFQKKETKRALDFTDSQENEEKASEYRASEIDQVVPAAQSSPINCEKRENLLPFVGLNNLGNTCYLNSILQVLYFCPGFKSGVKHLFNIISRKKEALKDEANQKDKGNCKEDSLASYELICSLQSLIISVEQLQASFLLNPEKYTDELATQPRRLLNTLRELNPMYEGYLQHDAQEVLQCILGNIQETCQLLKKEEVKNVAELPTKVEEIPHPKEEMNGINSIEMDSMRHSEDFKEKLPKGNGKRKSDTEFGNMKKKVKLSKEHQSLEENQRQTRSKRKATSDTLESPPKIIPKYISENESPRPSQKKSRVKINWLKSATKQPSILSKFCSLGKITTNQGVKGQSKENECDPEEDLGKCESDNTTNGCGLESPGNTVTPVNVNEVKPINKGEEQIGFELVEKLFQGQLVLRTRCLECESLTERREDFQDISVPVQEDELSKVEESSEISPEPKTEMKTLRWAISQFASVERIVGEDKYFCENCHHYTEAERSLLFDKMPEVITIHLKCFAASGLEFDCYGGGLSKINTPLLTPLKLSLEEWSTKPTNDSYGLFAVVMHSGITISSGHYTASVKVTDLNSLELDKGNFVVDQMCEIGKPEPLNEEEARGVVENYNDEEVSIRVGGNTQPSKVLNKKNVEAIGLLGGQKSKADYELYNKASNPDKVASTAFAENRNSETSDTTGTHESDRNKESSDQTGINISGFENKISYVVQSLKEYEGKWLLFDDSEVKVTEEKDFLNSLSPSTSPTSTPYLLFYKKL
Sequence of Phosphoglycerate kinase, glycosomal (Trypanosoma brucei brucei) (P07378 whole entry, looked up): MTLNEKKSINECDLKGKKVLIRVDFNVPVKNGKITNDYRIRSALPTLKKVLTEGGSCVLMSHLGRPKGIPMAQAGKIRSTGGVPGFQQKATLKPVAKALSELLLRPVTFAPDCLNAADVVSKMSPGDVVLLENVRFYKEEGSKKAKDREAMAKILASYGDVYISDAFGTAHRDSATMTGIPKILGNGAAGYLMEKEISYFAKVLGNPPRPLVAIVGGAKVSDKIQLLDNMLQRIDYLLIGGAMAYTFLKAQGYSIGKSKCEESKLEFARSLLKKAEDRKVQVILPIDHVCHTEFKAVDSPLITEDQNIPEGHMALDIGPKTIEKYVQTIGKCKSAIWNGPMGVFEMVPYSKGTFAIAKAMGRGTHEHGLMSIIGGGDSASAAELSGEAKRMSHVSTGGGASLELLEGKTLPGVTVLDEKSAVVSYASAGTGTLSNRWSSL
Sequence of Peptidyl-prolyl cis-trans isomerase NIMA-interacting 1 (Homo sapiens) (Q13526 whole entry, looked up): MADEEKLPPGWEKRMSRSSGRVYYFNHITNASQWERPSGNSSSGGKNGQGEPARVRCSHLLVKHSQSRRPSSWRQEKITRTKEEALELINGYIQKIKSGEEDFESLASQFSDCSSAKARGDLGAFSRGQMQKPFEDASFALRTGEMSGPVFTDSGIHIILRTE
Sequence of phosphoglycerate mutase (Leishmania major) (Q4Q090 1-553): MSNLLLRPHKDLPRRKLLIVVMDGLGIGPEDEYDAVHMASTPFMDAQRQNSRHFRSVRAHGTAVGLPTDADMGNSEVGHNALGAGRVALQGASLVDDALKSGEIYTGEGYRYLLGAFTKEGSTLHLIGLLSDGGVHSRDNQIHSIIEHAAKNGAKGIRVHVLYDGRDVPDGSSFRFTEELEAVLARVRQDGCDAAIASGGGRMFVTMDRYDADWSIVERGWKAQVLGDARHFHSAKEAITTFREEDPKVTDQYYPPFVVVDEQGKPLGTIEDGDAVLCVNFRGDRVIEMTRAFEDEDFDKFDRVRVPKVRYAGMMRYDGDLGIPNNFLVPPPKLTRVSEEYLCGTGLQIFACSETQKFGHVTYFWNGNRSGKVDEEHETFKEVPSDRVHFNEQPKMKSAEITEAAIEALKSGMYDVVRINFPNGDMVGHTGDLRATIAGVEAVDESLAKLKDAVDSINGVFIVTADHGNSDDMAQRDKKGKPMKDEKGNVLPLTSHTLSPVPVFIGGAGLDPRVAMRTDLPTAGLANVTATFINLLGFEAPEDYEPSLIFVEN
Sequence of DNA dC->dU-editing enzyme APOBEC-3G (Homo sapiens) (Q9HC16 whole entry, looked up): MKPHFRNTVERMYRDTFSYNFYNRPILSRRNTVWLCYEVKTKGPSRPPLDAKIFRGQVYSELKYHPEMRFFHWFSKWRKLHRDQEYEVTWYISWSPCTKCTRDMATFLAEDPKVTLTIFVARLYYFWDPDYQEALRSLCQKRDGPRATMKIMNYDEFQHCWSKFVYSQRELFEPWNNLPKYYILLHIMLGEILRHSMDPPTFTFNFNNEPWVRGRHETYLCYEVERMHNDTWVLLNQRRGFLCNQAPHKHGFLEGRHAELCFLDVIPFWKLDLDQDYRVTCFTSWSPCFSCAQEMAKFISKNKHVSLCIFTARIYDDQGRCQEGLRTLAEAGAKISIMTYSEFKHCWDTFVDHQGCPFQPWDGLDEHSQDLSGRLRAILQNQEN

With `N[C@@H](Cn1ccc(=O)c(O)c1)C(=O)O`, the outcome in assay [1], in assay [3], in assay [4], in assay [5], in [6] and in [8] was inactive. The Potency result in assay [2] and in [7] was “inactive” throughout.

As to `Nc1ncnc2nc[nH]c12`, the compound was classed as inactive in assay [9]. In addition, the Potency entry in assay [7] was “inactive”.

As for `Clc1ccc2c(c1)N=C(N1CCNCC1)c1ccccc1N2`, the compound was classed as inactive in [1], in assay [3], in assay [4], in [5], in assay [6] and in assay [11]. Further, the Potency result in assay [2] and in [10] was “inactive” in each case. In addition, the viability change in [10] turned out to be 1.81%.

`CN1CCC(Nc2ncc3ncnc(Nc4ccc(F)c(Cl)c4)c3n2)CC1`: the compound was classed as inactive in assay [9]. In [7], the Potency result was “inactive”.

With `Brc1ccc([C@H]2CN3CCSC3=N2)cc1`, the call in [1], in assay [3], in [13], in [5], in assay [6] and in assay [8] was inactive. Also, the Potency entry in [2], in assay [10] and in assay [7] was “inactive” each time. For the same compound, the activation in assay [12] was -2.94% (inactive). The viability change in [10] was -0.405%.

With `O=S(=O)(O)c1ccc2nc(-c3ccccc3)[nH]c2c1`, the call in assay [9] was inactive. The Potency result in assay [7] is “inactive”.

For `O=C(CCCCC(=O)Nc1c(I)cc(I)c(C(=O)O)c1I)Nc1c(I)cc(I)c(C(=O)O)c1I`, the Potency result in assay [7] is “inactive”.

As to `Cc1nn(-c2ccccc2)c(C)c1/C=N/N1CCN(Cc2ccccc2)CC1`, the compound was called inactive in assay [1], in assay [3], in assay [4], in [5], in assay [6] and in assay [8]. Moreover, the Potency entry in assay [10] was “inactive”. In addition, in assay [10], the viability change was -3.49%.

For the compound `CCOC(=O)NNc1nncc2ccccc12`, the Potency result in assay [7] was “inactive”.

`CCCCCCCCCCCCCCCC[n+]1ccccc1`: the compound was classed as inactive in [9]. Further, in assay [14], the activation was 4.95% (inactive).

In the case of `C[N+](C)(C)CCO`, the outcome in [1], in assay [3], in assay [13], in assay [4], in [5] and in assay [6] was inactive. Also, the outcome in assay [8] was inactive. For the same compound, the Potency entry in assay [2], in [10] and in assay [7] was “inactive” in each case. The viability change in assay [10] was -3.89%.

Regarding `Cn1cnc2c(NCc3ccccc3)nc(NCCO)nc21`, the call in assay [1], in assay [3], in assay [13], in assay [4], in assay [5] and in [6] was inactive. For the same compound, the result in assay [8] and in assay [11] was inactive. For the same compound, the Potency entry in [2], in assay [10] and in assay [7] was “inactive” in each case. Also, in [12], the activation was 0.188% (inactive). Besides, the viability change in [10] was determined as 8.36%.

As for `CC(NCCC(c1ccccc1)c1ccccc1)c1ccccc1` (stereo not given), the call in assay [9] was inactive.

`O=C1NC(c2cccc([N+](=O)[O-])c2)=CCN1c1ccccc1O`: the result in [1], in [3], in assay [13], in assay [4], in [5] and in assay [6] was inactive. The compound was called inactive in assay [8] and in assay [11]. Moreover, the Potency entry in assay [2], in assay [10] and in [7] was “inactive” throughout. For the same compound, the activation in assay [12] was 1.25% (inactive). For the same compound, the viability change in [10] was -1.13%.

Consider `CCCCCCCCCCCCCCCC[N+](C)(C)Cc1ccccc1`, for which the Potency in assay [7] is 50.1 µM (active).

In the case of `COc1ccccc1N1CCN(CCN2C(=O)CC3(CCCC3)CC2=O)CC1`, the result in assay [1], in assay [3], in [13], in assay [4], in assay [5] and in [6] was inactive. In addition, the result in assay [8] and in assay [11] was inactive. The Potency entry in [2], in assay [10] and in assay [7] was “inactive” each time. Moreover, the activation in [12] is 2.31% (inactive). In [10], the viability change is 9.42%.

For the compound `COC(=O)C1=CO[C@@H](O)[C@@H]2C(CO)=CC[C@H]12`, the compound was classed as inactive in [1], in assay [3], in [4], in assay [5], in assay [6] and in [8]. For the same compound, the Potency entry in assay [2], in [10] and in [7] was “inactive” each time. Also, the viability change in assay [10] is -6.84%.

`CC(C)N(CCC(=O)c1ccc2ccccc2c1)Cc1ccccc1`: the outcome in assay [1], in [3], in assay [13], in assay [4], in [5] and in assay [11] was inactive. In addition, in [12], the activation is 3.12% (inactive). The Potency entry in [10] was “inactive”. Moreover, the viability change in assay [10] is -0.356%.

For `Nc1ccc2cc3ccc(N)cc3nc2c1`, the call in assay [9] was inactive. Further, the Potency entry in assay [7] is “inactive”.

With `O=C1NC(=O)/C(=C/c2ccc3c(c2)OC(F)(F)O3)S1`, the Potency entry in assay [10] and in assay [7] was “inactive” each time. Also, in [10], the viability change was -9.96%. For the same compound, the compound was called inactive in assay [3], in assay [4], in [5], in [6] and in [8].

Turning to `NC(N)=NCCCCN=C(N)N`, the compound was called inactive in assay [1], in assay [3], in [13], in assay [4], in assay [5] and in [6]. Moreover, the compound was called inactive in [8] and in assay [11]. The Potency entry in assay [2], in assay [10] and in assay [7] was “inactive” in each case. For the same compound, the activation in [12] was 0.938% (inactive). For the same compound, the viability change in assay [10] was 2.98%.
